The panel holds about 79,000 compounds, 15% with a hit somewhere; the sample as a whole holds those more often. Active and inactive are the calls of the source. Cut-off read from the data, not from the text of the source: active = growth inhibition above about 70%; inactive = the rest.
Key:
[1] = NCI Yeast Anticancer Drug Screen. Data for the rad52 strain (AID 147);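 note: 0% = growth of vehicle-treated control cultures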; conditions: S. cerevisiae rad52 mutant growth inhibition, hits give high values
Outline: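 Growth of repair-deficient yeast cells was compared between compound-treated and vehicle-treated cultures to give percent inhibition.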

[2] = NCI Yeast Anticancer Drug Screen. Data for the wt1 strain (AID 149);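 note: 0% = growth of vehicle-treated wt1 cultures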; conditions: S. cerevisiae wt1 strain (SPY 50644) growth inhibition, hits give high values
Outline: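 wt1 strain grown with compound or vehicle; inhibition taken from the growth difference.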

[3] = NCI Yeast Anticancer Drug Screen. Data for the rad50EPP+ strain (AID 151);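 note: 0% = growth of vehicle-treated control cultures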; conditions: S. cerevisiae rad50 mutant strain, hits give high values
Outline: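 Measured: growth inhibition of rad50EPP+ yeast. Reference: vehicle-treated controls. Screen uses strains with defined genetic alterations in DNA damage repair or cell cycle control.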

[4] = NCI Yeast Anticancer Drug Screen. Data for the mgt1 strain (AID 153); conditions: S. cerevisiae mgt1 mutant growth inhibition, hits give high values
Outline: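 Compounds were applied to mgt1 mutant yeast, and growth was then compared against vehicle-treated control cultures to give percent inhibition.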

[5] = NCI Yeast Anticancer Drug Screen. Data for the rad50 strain (AID 155);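 note: 0% = growth of vehicle-only cultures of the same strain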; conditions: S. cerevisiae rad50 strain growth inhibition, hits give high values
Outline: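 DNA repair mutant yeast, compound exposure, growth read-out; inhibition is taken relative to vehicle.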

[6] = NCI Yeast Anticancer Drug Screen. Data for the mec2-1 strain (AID 157); conditions: S. cerevisiae mec2-1 strain, hits give high values
Outline: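 Compounds were applied to mec2-1 yeast cells. Their growth was then compared with that of vehicle-treated cultures to give growth inhibition.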

[7] = NCI Yeast Anticancer Drug Screen. Data for the rad14 strain (AID 159);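 note: 0% = growth of vehicle-treated control cultures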; conditions: S. cerevisiae rad14 strain growth inhibition, hits give high values
Outline: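 DNA repair-defective yeast, compound-exposed; % growth inhibition derived by comparison with vehicle-treated controls.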

[8] = NCI Yeast Anticancer Drug Screen. Data for the sgs1 mgt1 strain (AID 161);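 note: 0% = growth of cultures given vehicle only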; conditions: S. cerevisiae sgs1 mgt1 strain, hits give high values
Outline: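 Percent growth inhibition was derived by comparing compound-exposed mutant yeast with vehicle-exposed cultures. The strain carries alterations in DNA damage repair.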

[9] = NCI Yeast Anticancer Drug Screen. Data for the CLN2oe strain (AID 163);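 note: 0% = growth of vehicle-only control cultures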; conditions: S. cerevisiae CLN2oe strain, hits give high values
Outline: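 Cells of an engineered yeast line with disturbed cell-cycle regulation are treated with compound. Inhibition of growth is then calculated relative to the vehicle-treated reference.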

[10] = NCI Yeast Anticancer Drug Screen. Data for the cln2 rad14 strain (AID 165);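 note: 0% = growth equal to vehicle treated cultures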; conditions: S. cerevisiae cln2 rad14 strain, hits give high values
Outline: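 Strain: cln2 rad14 yeast, altered in cell cycle control and DNA damage repair. Read-out: growth inhibition vs vehicle.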

[11] = NCI Yeast Anticancer Drug Screen. Data for the bub3 strain (AID 167); conditions: S. cerevisiae bub3 mutant strain, hits give high values
Outline: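 In this screen, a yeast mutant lacking normal mitotic checkpoint function is challenged with compound. Relative growth versus vehicle gives the inhibition value.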

[12] = NCI Yeast Anticancer Drug Screen. Data for the wt2 strain (AID 169);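 note: 0% = growth of vehicle-treated yeast cultures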; conditions: S. cerevisiae wt2 strain growth inhibition, hits give high values
Outline: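 Growth of compound-treated yeast is measured and expressed as inhibition relative to vehicle-only controls.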

[13] = NCI Yeast Anticancer Drug Screen. Data for the sgs1 strain (AID 173);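 note: 0% = growth of vehicle-only control cultures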; conditions: S. cerevisiae sgs1 mutant, hits give high values
Outline: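 Strain with an altered DNA repair or cell cycle pathway exposed to compound. Growth then measured. Value = inhibition versus vehicle control.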

[14] = NCI Yeast Anticancer Drug Screen. Data for the mlh1 rad18 strain (AID 175); conditions: S. cerevisiae mlh1 rad18 strain growth inhibition, hits give high values
Outline: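 A repair-deficient yeast strain is exposed to test compound, and growth is scored relative to vehicle-treated controls.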

[15] = NCI Yeast Anticancer Drug Screen. Data for the rad18 strain (AID 177); conditions: S. cerevisiae rad18 mutant growth inhibition, hits give high values
Outline: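 DNA-repair-defective yeast; compound treatment; growth inhibition scored against vehicle.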

[16] = at 5.0 µM (retest, dose inferred, filed as 0.5)
[17] = at 50.0 µM (retest, dose inferred, filed as 5.0)

Measured: growth inhibition

CCOc1ccc2c(c1)c(CC(=O)O)cn2C
active: [1]; at 100.0 µM 85% | [3]; at 11.0 µM 71% | [3]; at 33.0 µM 94% | [3]; at 100.0 µM 97% | [5]; at 33.0 µM 92% | [5]; [17] 94% | [5]; at 100.0 µM 98% | [7]; at 100.0 µM 75% | [11]; [17] 81% | [11]; at 50.0 µM 79.8% | [11]; at 100.0 µM 87% | [13]; at 100.0 µM 89% | [14]; [17] 92% | [14]; at 50.0 µM 88.2% | [15]; at 100.0 µM 87%
inactive: [1]; at 1.2 µM 0% | [1]; at 3.7 µM 7% | [1]; at 11.0 µM 20% | [1]; at 33.0 µM 60% | [2]; at 1.2 µM -4% | [2]; at 3.7 µM -3% | [2]; at 11.0 µM 3% | [2]; at 33.0 µM 28% | [2]; at 100.0 µM 54% | [3]; at 1.2 µM 6% | [3]; at 3.7 µM 27% | [4]; at 1.2 µM -3% | [4]; at 3.7 µM -6% | [4]; at 11.0 µM 1% | [4]; at 33.0 µM 18% | [4]; at 100.0 µM 51% | [5]; at 1.2 µM -6% | [5]; at 3.7 µM 7% | [5]; [16] -74% | [5]; at 11.0 µM 48% | [5]; at 50.0 µM 32.8% | [6]; at 1.2 µM 1% | [6]; at 3.7 µM -2% | [6]; [16] -40% | [6]; at 11.0 µM -7% | [6]; at 33.0 µM 27% | [6]; [17] 3% | [6]; at 50.0 µM 38.6% | [6]; at 100.0 µM 48% | [7]; at 1.2 µM 4% | [7]; at 3.7 µM 7% | [7]; at 11.0 µM 20% | [7]; at 33.0 µM 57% | [8]; [16] -38% | [8]; [17] 63% | [8]; at 50.0 µM 23.4% | [9]; at 1.2 µM -3% | [9]; at 3.7 µM -1% | [9]; at 11.0 µM 6% | [9]; at 33.0 µM 24% | [9]; at 100.0 µM 40% | [10]; [16] -47% | [10]; [17] -21% | [10]; at 50.0 µM 18.8% | [11]; at 1.2 µM -10% | [11]; at 3.7 µM 0% | [11]; [16] -49% | [11]; at 11.0 µM 12% | [11]; at 33.0 µM 50% | [12]; at 1.2 µM -3% | [12]; at 3.7 µM -3% | [12]; at 11.0 µM -3% | [12]; at 33.0 µM 16% | [12]; at 100.0 µM 61% | [13]; at 1.2 µM -1% | [13]; at 3.7 µM -3% | [13]; at 11.0 µM 21% | [13]; at 33.0 µM 63% | [14]; [16] -81% | [15]; at 1.2 µM 3% | [15]; at 3.7 µM 5% | [15]; at 11.0 µM 26% | [15]; at 33.0 µM 57%

CN(N=O)N1C(=O)SCC(c2ccccc2)(c2ccccc2)C1=O
inactive: [1]; at 1.2 µM -2% | [1]; at 3.7 µM 1% | [1]; at 11.0 µM 6% | [1]; at 33.0 µM 16% | [1]; at 100.0 µM 42% | [2]; at 1.2 µM -3% | [2]; at 3.7 µM -5% | [2]; at 11.0 µM -3% | [2]; at 33.0 µM -3% | [2]; at 100.0 µM 4% | [3]; at 1.2 µM -4% | [3]; at 3.7 µM 0% | [3]; at 11.0 µM 0% | [3]; at 33.0 µM 2% | [3]; at 100.0 µM 3% | [4]; at 1.2 µM -1% | [4]; at 3.7 µM 1% | [4]; at 11.0 µM 1% | [4]; at 33.0 µM -1% | [4]; at 100.0 µM 3% | [5]; at 1.2 µM 3% | [5]; at 3.7 µM 4% | [5]; [16] -26% | [5]; at 11.0 µM 13% | [5]; at 33.0 µM 11% | [5]; [17] 66% | [5]; at 50.0 µM 56% | [5]; at 100.0 µM 37% | [6]; at 1.2 µM 0% | [6]; at 3.7 µM 1% | [6]; [16] 10% | [6]; at 11.0 µM 1% | [6]; at 33.0 µM 5% | [6]; [17] 40% | [6]; at 50.0 µM 32.2% | [6]; at 100.0 µM 27% | [7]; at 1.2 µM 1% | [7]; at 3.7 µM -5% | [7]; at 11.0 µM -3% | [7]; at 33.0 µM -10% | [7]; at 100.0 µM -4% | [8]; [16] 9% | [8]; [17] 64% | [8]; at 50.0 µM 48.5% | [9]; at 1.2 µM -1% | [9]; at 3.7 µM 4% | [9]; at 11.0 µM 4% | [9]; at 33.0 µM 2% | [9]; at 100.0 µM 9% | [10]; [16] -26% | [10]; [17] 16% | [10]; at 50.0 µM 10.7% | [11]; at 1.2 µM -2% | [11]; at 3.7 µM 1% | [11]; [16] 3% | [11]; at 11.0 µM 12% | [11]; at 33.0 µM 15% | [11]; at 50.0 µM 66.2% | [11]; at 100.0 µM 26%
active: [11]; [17] 70%
